From PubChem BioAssay AID2803 (The Scripps Research Institute Molecular Screening Center, 2010)
The whole screen tested about 2,000 compounds, of which about 1,300 (65%) were called active. Cut-off read from the data, not from the text of the source: active = inhibition above about 43%; inactive = the rest. So high a share suggests a set chosen from earlier hits. Not all results are given here.

These compounds were tested against Prolyl endopeptidase-like (Homo sapiens) (UniProt Q4J6C6) (assay: human PREPL enzyme inhibitors, confirmation, biochemical, fluorescence polarization (AID 2803;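 note: 0% = protein with DMSO and 100% = wells lacking protein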)). Details: recombinant PREPL, fluorescence polarization activity probe; at 5.96 µM; stronger effect = higher value.
Chain of Prolyl endopeptidase-like (Homo sapiens) (Q4J6C6 whole entry, looked up): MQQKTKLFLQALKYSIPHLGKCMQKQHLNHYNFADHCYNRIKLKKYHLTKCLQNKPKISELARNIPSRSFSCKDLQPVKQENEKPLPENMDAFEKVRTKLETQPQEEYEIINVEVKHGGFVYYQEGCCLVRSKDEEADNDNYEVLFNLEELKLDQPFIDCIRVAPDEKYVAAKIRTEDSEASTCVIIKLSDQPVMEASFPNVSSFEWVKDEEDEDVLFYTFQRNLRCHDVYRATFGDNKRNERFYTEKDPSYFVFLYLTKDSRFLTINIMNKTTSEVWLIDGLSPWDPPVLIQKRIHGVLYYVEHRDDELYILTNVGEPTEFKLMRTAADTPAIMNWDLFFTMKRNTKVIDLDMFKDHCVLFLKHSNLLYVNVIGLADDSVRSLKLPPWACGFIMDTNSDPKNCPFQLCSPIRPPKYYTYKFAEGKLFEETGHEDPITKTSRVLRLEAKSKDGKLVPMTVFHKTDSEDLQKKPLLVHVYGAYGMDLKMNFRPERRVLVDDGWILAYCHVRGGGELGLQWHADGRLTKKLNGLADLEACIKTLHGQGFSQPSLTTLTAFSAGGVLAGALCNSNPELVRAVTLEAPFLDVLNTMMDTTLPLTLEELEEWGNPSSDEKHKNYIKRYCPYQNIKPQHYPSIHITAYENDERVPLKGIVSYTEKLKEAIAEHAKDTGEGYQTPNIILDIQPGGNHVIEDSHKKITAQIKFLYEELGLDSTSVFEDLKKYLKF

inhibition, active:
CC[C@@H](C)[C@@H]1CN([C@@H](C)CN2CCC[C@H]2CN2C(N)=NC[C@H]2C(C)C)C(=N)N1CCc1ccc(Cl)c(Cl)c1 66.1%, Cc1ccc(OCC(=O)Nc2ccc(N3CCN(C(=O)c4ccco4)CC3)cc2)c(C)c1 52.6%, O=C(c1cc(C(=O)N2CCN(c3ccc(F)cc3)CC2)cc([N+](=O)[O-])c1)N1CCN(c2ccc(F)cc2)CC1 47.8%, CCN1C(=O)/C(=C\N2CCN(c3ccccc3)CC2)SC1=S 54.7%, COc1ccc2cc1Oc1ccc(cc1)C[C@H]1c3cc(c(OC)cc3CCN1C)Oc1c(O)c(OC)cc3c1[C@H](C2)N(C)CC3 55.2%, Cc1ccc(C2CC(c3cccc(C)c3)n3nc(N)nc3N2)cc1 (stereo unspecified) 53.7%, CC(=O)N1CCN(c2ccc(NCc3ccc(C(C)C)cc3)cc2)CC1 61.9%, CCN1/C(=C\c2ccc3ccccc3[n+]2CC)Sc2cc(C)ccc21 61.6%, C[N+](C)(CCCCCC[N+](C)(C)CCCN1C(=O)c2cccc3cccc(c23)C1=O)CCCN1C(=O)c2cccc3cccc(c23)C1=O 56%, CC(C)(C)Nc1nc(-c2ccccn2)nc2ccccc12 62.5%, Nc1c(C(=O)c2cccs2)sc2nsc(SCCN3CCCCC3)c12 54.6%, CCOc1ccc2nc(N3CCCN(C(=O)Nc4ccccc4C)CC3)c(C#N)cc2c1 43.9%, CC(=O)Nc1ccc(S(=O)(=O)Nc2ccc(N3CCCCC3)cc2)cc1 46.4%, CC(C)CCNc1nc(N2CCCC2)c2c(c1C#N)CCN(C)C2 49%, CCN1/C(=C/c2ccc3ccc(C)cc3[n+]2CC)Sc2ccccc21 52.8%, CCN(CC)c1ccc2cc(C(N)=O)/c(=N\NC(=O)c3ccncc3)oc2c1 56.2%, CC(C)n1cnc2c(NCc3ccccc3)cc(OCC3CCN(C)CC3)cc21 54.1%, Oc1c(CN2CCCC2)cc(COCc2ccccc2)c2cccnc12 69.6%, O=C1c2ccccc2C(=O)c2c1cccc2N1CCN(C/C=C/c2ccccc2)CC1 80.7%, CN1CCN(c2ccc(NC(=O)COc3ccc(Cl)cc3Cl)cc2)CC1 58%, N#C/C(=C/c1ccc(N2CCCCC2)o1)C(=O)NCCc1c[nH]c2ccccc12 78.5%, O=C1N=C(N2CCc3ccccc3C2)S/C1=C\c1ccc(O)cc1 48.4%, CNCC[C@H](Oc1ccc(C(F)(F)F)cc1)c1ccccc1 55.1%, C#CCOCCOCCOCCNc1nc(N2CCN(C(=O)CCCCCCCCCCNC(=O)Cn3cc(CCCCCN)nn3)CC2)nc(N2CCN(C(=O)CCCCCCCCCCNC(=O)[C@H](CO)n3cc(CCCSC)nn3)CC2)n1 63.1%, Cc1ccc(NS(=O)(=O)c2ccc(N/N=C/c3ccccc3OCC(=O)O)c([N+](=O)[O-])c2)c(C)c1 46.4%, Cc1ccc(N2CCN(C3=NC(=O)/C(=C\c4cccs4)S3)CC2)cc1 44.4%

inhibition, inactive:
CC1CCN(C(=O)c2ccc3c(c2)NC(=O)CN3)CC1 12.2%, Cn1c(CCN2CCCCCC2)nc2cc(NC(=O)Nc3ccccc3)ccc21 38.1%, O=C(NNc1c2ccccc2nc2ccccc12)c1cc2ccccc2cc1O 23.9%, Oc1ccc2ccccc2c1N=Nc1nccs1 40.4%, O=C1N[C@H](Cc2c[nH]c3ccccc23)COC(=O)[C@H](Cc2ccc(F)cc2)C/C=C\C[C@H]1CC(=O)N(CCO)Cc1ccccc1 34.5%, COC(=O)Cc1nc2ccccc2[nH]1 7.22%, COCCN(CCOC)c1nc(N)c2c(N)nc3c(c2c1C#N)CC(=O)N3Cc1ccc(Cl)cc1 19.2%, Cc1ccccc1OCC(=O)Nc1ccc(N2CCN(C(=O)C(C)C)CC2)c(Cl)c1 42.7%, Cc1ccc(Nc2ccccc2N)cc1 32.1%, O=C(OCC(=O)N1CCN(c2ccccc2)CC1)c1ccc([N+](=O)[O-])s1 22.6%, COc1ccc(NC(C)=O)cc1NC(=O)CN1CCN(C2c3ccccc3-c3ccccc32)CC1 37.7%, Cc1nc([N+](=O)[O-])nn1C12CC3CC(CC(Br)(C3)C1)C2 8.94%, COc1cc2c(cc1O)[C@H](Cc1ccc(Oc3cc(C[C@@H]4NCCc5cc(OC)c(O)cc54)ccc3O)cc1)NCC2 37.1%, C[C@@H](CN1CCC[C@H]1CN1C(N)=NC[C@@H]1Cc1ccccc1)N1C[C@@H](Cc2ccccc2)N(CCCC2CCCC2)C1=N 42.6%, O=C(NCc1ccccn1)c1ccc2nc(-c3ccco3)c(-c3ccco3)nc2c1 39.2%, Nc1ccc(Nc2ccccc2)cc1 29.3%, O=C(N/N=C/c1cccnc1)c1cc2ccccc2cc1O 5.89%, CCC(CO)Oc1cc(NCc2ccccc2)c2ncn(C3CCCC3)c2c1 (stereo unspecified) 12%, COC(=O)[C@H]1[C@H]2C[C@H]3c4[nH]c5ccccc5c4CCN3C[C@@H]2CC[C@@H]1O 22.4%, COc1ccc2cc(C(=O)C3CCCN(C(=O)c4sc(C)nc4C)C3)ccc2c1 (stereo unspecified) 31.8%
